Measured values as given in PubChem BioAssay (Tox21).
“And” between values parts separate entries of the source, which are not always exact repeats. Equal values may be shown once. Results filed as inconclusive are left out. Some compounds were tested as several samples or in several runs, with calls that do not always agree. The source made the active and inactive calls. Calls come from the whole dose curve; as a rule, active = well fitted curve in the direction sought with a large enough effect in the repeat runs; inconclusive = weak or mixed curves; inactive = no such curve, though single readings can be large; an effect the other way counts as inactive or inconclusive.

Legend:
[1] = A CellTox Green Cytotoxicity Assay to monitor cytotoxicity in HEK293 cells - 40 hour (AID 1224871); note: nearly all actives have a fitted effect of over 45% in size
Procedure, shortened: (§1)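 Read-out: fluorescence of a cell-impermeant cyanine dye staining DNA of dead cells, proportional to cytotoxicity. HEK293, 600 cells/well with reagent, compound (23 nL DMSO) added after 5 h; reads at 0, 8, 16, 24, 32, 40 h.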

[2] = qHTS RealTime-Glo MT Cell Viability Assay in HEK293 cells - 16 hour (AID 1224872); note: top concentration of the series differs between compounds; nearly all actives have a fitted effect of over 50% in size
Procedure, shortened: (§2)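 Reads taken at 0, 8, 16, 24, 32 and 40 h from the same wells. HEK293 cells (600/well) carried RealTime-Glo reagents from seeding, with compound added after a 5 h settle at 37 C.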

[3] = qHTS RealTime-Glo MT Cell Viability Assay in HepG2 cells - 8 hour (AID 1224873); note: nearly all actives have a fitted effect of over 55% in size
Procedure, shortened: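 Real-time viability: cells seeded at 600 per well together with NanoLuc and cell-permeant prosubstrate, compounds added after 5 h incubation. Luminescence tracked at 0, 8, 16, 24, 32 and 40 h of exposure.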

[4] = qHTS RealTime-Glo MT Cell Viability Assay in HEK293 cells - 40 hour (AID 1224874); conditions: RealTime-Glo luminescence; max response: stronger effect = lower value; note: nearly all actives have a fitted effect of over 50% in size; note: potency is the fitted concentration of half-maximal effect
Procedure, shortened: (§3)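 Luminescence readout at each listed time point; HEK293, 600 cells/well, RealTime-Glo MT reagent added with cells; compounds pinned (23 nL in DMSO) after 5 h at 37 C; continuous culture at 37 C.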

[5] = A CellTox Green Cytotoxicity Assay to monitor cytotoxicity in HEK293 cells - 24 hour (AID 1224875); note: series mostly up to about 77 µM; nearly all actives have a fitted effect of over 45% in size
Procedure, shortened: as §1

[6] = A CellTox Green Cytotoxicity Assay to monitor cytotoxicity in HepG2 cells - 16 hour (AID 1224876); note: nearly all actives have a fitted effect of over 45% in size
Procedure, shortened: (§4)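 HepG2, 600 cells/well premixed w/ CellTox Green; 5 h settle, 37 C/5% CO2; pintool cpd add (DMSO); 37 C, 40 h; fluorescence read at 0, 8, 16, 24, 32, 40 h.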

[7] = qHTS RealTime-Glo MT Cell Viability Assay in HepG2 cells - 32 hour (AID 1224877); note: nearly all actives have a fitted effect of over 55% in size
Procedure, shortened: (§5)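 HepG2 suspension premixed with RealTime-Glo reagents is plated at 600 cells per well and left 5 h at 37 C/5% CO2. Compounds in DMSO then go in, and bioluminescence reflecting viable cell number is recorded over 40 h.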

[8] = A CellTox Green Cytotoxicity Assay to monitor cytotoxicity in HepG2 cells - 24 hour (AID 1224878); note: nearly all actives have a fitted effect of over 45% in size
Procedure, shortened: as §4

[9] = A CellTox Green Cytotoxicity Assay to monitor cytotoxicity in HepG2 cells - 40 hour (AID 1224879); note: nearly all actives have a fitted effect of over 40% in size
Procedure, shortened: as §4

[10] = qHTS RealTime-Glo MT Cell Viability Assay in HEK293 cells - 0 hour (AID 1224880)
Procedure, shortened: as §3

[11] = A CellTox Green Cytotoxicity Assay to monitor cytotoxicity in HEK293 cells - 32 hour (AID 1224881); note: nearly all actives have a fitted effect of over 40% in size
Procedure, shortened: as §1

[12] = A CellTox Green Cytotoxicity Assay to monitor cytotoxicity in HepG2 cells - 0 hour (AID 1224882); note: nearly all actives have a fitted effect of over 35% in size
Procedure, shortened: as §4

[13] = A CellTox Green Cytotoxicity Assay to monitor cytotoxicity in HepG2 cells - 32 hour (AID 1224883); note: nearly all actives have a fitted effect of over 50% in size
Procedure, shortened: as §4

[14] = A CellTox Green Cytotoxicity Assay to monitor cytotoxicity in HEK293 cells - 8 hour (AID 1224884); note: nearly all actives have a fitted effect of over 35% in size; note: potency is the fitted concentration of half-maximal effect
Procedure, shortened: as §1

[15] = qHTS RealTime-Glo MT Cell Viability Assay in HepG2 cells - 16 hour (AID 1224885); note: nearly all actives have a fitted effect of over 50% in size
Procedure, shortened: as §5

[16] = qHTS RealTime-Glo MT Cell Viability Assay in HEK293 cells - 24 hour (AID 1224886)
Procedure, shortened: as §2

[17] = qHTS RealTime-Glo MT Cell Viability Assay in HEK293 cells - 8 hour (AID 1224887)
Procedure, shortened: as §3

[18] = A CellTox Green Cytotoxicity Assay to monitor cytotoxicity in HEK293 cells - 16 hour (AID 1224888); note: nearly all actives have a fitted effect of over 35% in size
Procedure, shortened: as §1

[19] = qHTS RealTime-Glo MT Cell Viability Assay in HepG2 cells - 0 hour (AID 1224889); note: nearly all actives have a fitted effect of over 50% in size
Procedure, shortened: as §5

[20] = A CellTox Green Cytotoxicity Assay to monitor cytotoxicity in HepG2 cells - 8 hour (AID 1224890); note: nearly all actives have a fitted effect of over 45% in size
Procedure, shortened: as §4
% is set by controls: 0 for no effect and ±100 for the full control effect.

CC(C)(C#N)C(C)(C)C#N
inactive: Potency [1] | Potency [2] | Potency [3] | max response [4] 1.19% | Potency [5] | Potency [6] | Potency [7] | Potency [8] | Potency [9] | outcome [10] | Potency [11] | Potency [12] | Potency [13] | Potency [14] | Potency [15] | Potency [16] | Potency [17] | Potency [18] | outcome [19] | Potency [20]

C=CCSSCC=C
inactive: Potency [1] | Potency [2] | Potency [3] | max response [4] 1.18% | Potency [5] | Potency [6] | Potency [7] | Potency [8] | Potency [9] | outcome [10] | Potency [11] | Potency [12] | Potency [13] | Potency [15] | Potency [16] | Potency [17] | Potency [18] | outcome [19] | Potency [20]
active: Potency [14] 54.9 µM

CCC1(C2=NCCN2)Cc2ccccc2O1 (centres undefined)
inactive: Potency [1] | Potency [2] | Potency [3] | max response [4] 7.14% | Potency [5] | Potency [6] | Potency [7] | Potency [8] | Potency [9] | outcome [10] | Potency [11] | Potency [12] | Potency [13] | Potency [14] | Potency [15] | Potency [16] | Potency [17] | Potency [18] | outcome [19] | Potency [20]

CN1C(=O)CN=C(c2ccccc2)c2cc([N+](=O)[O-])ccc21
inactive: Potency [1] | Potency [2] | Potency [3] | max response [4] -12% | Potency [5] | Potency [6] | Potency [7] | Potency [8] | Potency [9] | outcome [10] | Potency [11] | Potency [12] | Potency [13] | Potency [14] | Potency [15] | Potency [16] | Potency [17] | Potency [18] | outcome [19] | Potency [20]

O=C(O)C(F)(F)C(F)(F)C(F)(F)C(F)(F)C(F)(F)F
inactive: Potency [1] | Potency [2] | Potency [3] | max response [4] -1.16% | Potency [5] | Potency [6] | Potency [7] | Potency [8] | Potency [9] | outcome [10] | Potency [11] | Potency [12] | Potency [13] | Potency [14] | Potency [15] | Potency [16] | Potency [17] | Potency [18] | outcome [19] | Potency [20]

N#CC1(N=NC2(C#N)CCCCC2)CCCCC1
inactive: Potency [1] | Potency [2] | Potency [3] | max response [4] -7.83% | Potency [5] | Potency [6] | Potency [7] | Potency [8] | Potency [9] | outcome [10] | Potency [11] | Potency [12] | Potency [13] | Potency [14] | Potency [15] | Potency [16] | Potency [17] | Potency [18] | outcome [19] | Potency [20]

Cc1ccc(N)c(C)c1
inactive: Potency [1] | Potency [2] | Potency [3] | max response [4] 4.9% and -12.6% | Potency [5] | Potency [6] | Potency [7] | Potency [8] | Potency [9] | outcome [10] | Potency [11] | Potency [12] | Potency [13] | Potency [14] | Potency [15] | Potency [16] | Potency [17] | Potency [18] | outcome [19] | Potency [20]

O=C(O)COc1cc(Cl)c(Cl)cc1Cl
inactive: Potency [1] | Potency [2] | Potency [3] | max response [4] 6.38% | Potency [5] | Potency [6] | Potency [7] | Potency [8] | Potency [9] | outcome [10] | Potency [11] | Potency [12] | Potency [13] | Potency [14] | Potency [15] | Potency [16] | Potency [17] | Potency [18] | outcome [19] | Potency [20]
active: Potency [4] 15.5 µM

O=C(O)c1cc(I)cc(I)c1I
inactive: Potency [1] | Potency [2] | Potency [3] | max response [4] -4.51% | Potency [5] | Potency [6] | Potency [7] | Potency [8] | Potency [9] | outcome [10] | Potency [11] | Potency [12] | Potency [13] | Potency [14] | Potency [15] | Potency [16] | Potency [17] | Potency [18] | outcome [19] | Potency [20]

CC(Cl)C(=O)O (centres undefined)
inactive: Potency [1] | Potency [2] | Potency [3] | max response [4] 19.1% | Potency [5] | Potency [6] | Potency [7] | Potency [8] | Potency [9] | outcome [10] | Potency [11] | Potency [12] | Potency [13] | Potency [14] | Potency [15] | Potency [16] | Potency [17] | Potency [18] | outcome [19] | Potency [20]

CCCCC(CC)CO[N+](=O)[O-] (centres undefined)
inactive: Potency [1] | Potency [2] | Potency [3] | max response [4] -1.82% | Potency [5] | Potency [6] | Potency [7] | Potency [8] | Potency [9] | outcome [10] | Potency [11] | Potency [12] | Potency [13] | Potency [14] | Potency [15] | Potency [16] | Potency [17] | Potency [18] | outcome [19]

CC(O)CN1CCN(CC(=O)[O-])CCN(CC(=O)[O-])CCN(CC(=O)[O-])CC1.[Gd+3] (centres undefined)
inactive: Potency [1] | Potency [2] | Potency [3] | max response [4] 3.85% | Potency [5] | Potency [6] | Potency [7] | Potency [8] | Potency [9] | outcome [10] | Potency [11] | Potency [12] | Potency [13] | Potency [14] | Potency [15] | Potency [16] | Potency [17] | Potency [18] | outcome [19]
